The structures appear in SMILES notation. Calls of active or inactive are those of the source. Rule for the calls: active = hit-call score of the fitted dose curve at least 0.9, where 1 is the maximum; inactive = score below 0.9.

Transcription factor Sp1 (Homo sapiens), sequence (P08047 whole entry, looked up): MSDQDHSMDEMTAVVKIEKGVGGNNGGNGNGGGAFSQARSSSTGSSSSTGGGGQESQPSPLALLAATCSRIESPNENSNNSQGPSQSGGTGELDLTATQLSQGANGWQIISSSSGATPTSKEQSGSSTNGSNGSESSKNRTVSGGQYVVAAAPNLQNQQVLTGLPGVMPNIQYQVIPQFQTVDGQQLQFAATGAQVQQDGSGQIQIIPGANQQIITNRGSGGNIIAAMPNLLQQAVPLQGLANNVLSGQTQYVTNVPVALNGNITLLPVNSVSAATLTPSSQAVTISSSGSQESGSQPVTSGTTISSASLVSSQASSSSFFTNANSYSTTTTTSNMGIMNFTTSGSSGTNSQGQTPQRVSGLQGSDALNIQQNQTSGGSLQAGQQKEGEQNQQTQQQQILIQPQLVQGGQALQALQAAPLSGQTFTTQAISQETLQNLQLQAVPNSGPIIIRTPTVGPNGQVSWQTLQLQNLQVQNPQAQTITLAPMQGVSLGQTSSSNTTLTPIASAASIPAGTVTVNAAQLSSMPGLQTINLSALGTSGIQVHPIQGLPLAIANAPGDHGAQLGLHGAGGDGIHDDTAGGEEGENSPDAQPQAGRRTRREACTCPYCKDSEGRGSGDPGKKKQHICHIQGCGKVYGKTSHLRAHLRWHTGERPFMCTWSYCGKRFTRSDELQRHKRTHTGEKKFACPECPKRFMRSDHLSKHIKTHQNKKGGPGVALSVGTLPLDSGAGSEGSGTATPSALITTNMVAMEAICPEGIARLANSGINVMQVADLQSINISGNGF

One assay has as its target Transcription factor Sp1 (Homo sapiens) (UniProt P08047). Kind of assay: ATG_Sp1_CIS: Attagene CIS-FACTORIAL HepG2 Assay for human Specificity Protein 1 (Sp1) (AID 2282961). Conditions: HepG2 Sp1 cis-reporter transcription, actives raise or lower the signal. Put shortly: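 After transient transfection of HepG2 cells with cis-promoter reporter units and 24 h chemical treatment, reporter transcripts were quantified by RT-PCR and capillary electrophoresis fluorescence. Gain- and loss-of-signal fitted against DMSO.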
As for `CC1(C)O[C@@H]2C[C@H]3[C@@H]4CCC5=CC(=O)C=C[C@]5(C)[C@@]4(F)[C@@H](O)C[C@]3(C)[C@]2(C(=O)CO)O1`, the molecule was called inactive.

In the case of `CCOc1ccc(N=Nc2ccc(C=Cc3ccc(N=Nc4ccc(OCC)cc4)cc3S(=O)(=O)O)c(S(=O)(=O)O)c2)cc1`, the molecule was classed as inactive.

`c1ccc(CN(Cc2ccccc2)Cc2ccccc2)cc1`: the AC50 – broadly, the concentration giving half of the maximal activity seen – was 165 µM (active).

For `CC(=O)CC(=O)Nc1ccccc1`, the result was inactive.

With `CCNCCO`, the result was inactive.

Consider `O=CCc1ccccc1`, for which the molecule was called inactive.

Consider `C=C(C)[C@H]1CC=C(C)C(=O)C1`, for which the result was inactive.

For the molecule `CC(C)OCCO`, the molecule was classed as inactive.

Consider `CC(C)CCCCCCc1ccc(OCCOCCO)cc1`, for which the molecule was called inactive.

In the case of `CCc1cc(C(C)(C)C)c(O)c(C(C)(C)C)c1`, the AC50 is 33.4 µM (active).

Turning to `CC(=O)OCCCc1ccccc1`, the molecule was called inactive.

For `Clc1ccc(C(c2ccccc2Cl)C(Cl)Cl)cc1` (stereo not drawn), the AC50 is 52.7 µM (active).

Take `C=CC(C)(O)CCC=C(C)C` (stereo not drawn): the call was inactive.

On to `Nc1c(Cl)cc(Cl)cc1[N+](=O)[O-]`, for which the result was inactive.

For `C[C@H](CCC(=O)NCC(=O)O)[C@H]1CC[C@H]2[C@@H]3[C@H](O)C[C@@H]4C[C@H](O)CC[C@]4(C)[C@H]3C[C@H](O)[C@]12C`, the outcome was inactive.

Consider `CCCOCCO`, for which the molecule was called inactive.

Take `CN(C)C(=S)SC(=S)N(C)C`: the outcome was inactive.

As to `Cc1cc(CCC(=O)OCCOCCOCCOC(=O)CCc2cc(C)c(O)c(C(C)(C)C)c2)cc(C(C)(C)C)c1O`, the call was inactive.

On to `CCCCCCCCCCCC(=O)OC[C@@H](O)[C@H]1OC[C@H](O)[C@H]1O`, for which the molecule was called inactive.

`COC(=O)c1ccc(OC)cc1`: the molecule was classed as inactive.

Regarding `COC(C)(C)CCO`, the result was inactive.

With `CC(=O)O[C@@H]1CC2CCC1(C)C2(C)C` (stereo partly drawn), the call was inactive.

For the molecule `C[C@H]1O[C@@H](O[C@H]2[C@@H](O)C[C@H](O[C@H]3[C@@H](O)C[C@H](O[C@H]4CC[C@@]5(C)[C@H](CC[C@@H]6[C@@H]5C[C@@H](O)[C@]5(C)[C@@H](C7=CC(=O)OC7)CC[C@]65O)C4)O[C@@H]3C)O[C@@H]2C)C[C@H](O)[C@@H]1O`, the AC50 was 0.042 µM (active).

On to `CC[N+](C)(CC)CC`, for which the result was inactive.

`COCCOCCOCCO`: the result was inactive.

As to `COC(C)(C)CCCC(C)CC=O` (stereo not drawn), the call was inactive.

For `COc1ccc(COC(C)=O)cc1`, the call was inactive.

Regarding `Cc1ccc(S(N)(=O)=O)cc1`, the result was inactive.

With `O=C(O)c1cc(C(=O)O)cc([N+](=O)[O-])c1`, the outcome was inactive.

On to `CC(C)Nc1nc(N)nc(Cl)n1`, for which the outcome was inactive.

As for `C[C@@H]1CCN(C(=O)[C@H](CCCN=C(N)N)NS(=O)(=O)c2cccc3c2NC[C@H](C)C3)[C@@H](C(=O)O)C1`, the outcome was inactive.

Regarding `CCCCCCCC/C=C\CCCCCCCC(=O)OCC`, the call was inactive.

For `CCOC(=O)COC(=O)c1cc(Oc2ccc(C(F)(F)F)cc2Cl)ccc1[N+](=O)[O-]`, the result was inactive.

As for `O=C(O)c1cccnc1C(=O)O`, the outcome was inactive.

As for `O=C(Nc1ccc2c(O)c(N=Nc3ccc(N=Nc4ccc(S(=O)(=O)O)cc4)cc3)c(S(=O)(=O)O)cc2c1)c1ccccc1`, the result was inactive.

Turning to `Cc1ncc([N+](=O)[O-])n1CCO`, the outcome was inactive.

Regarding `CCOc1ccc(NC(=O)CC(C)=O)cc1`, the molecule was classed as inactive.

For the molecule `CC/C=C\CCOC(=O)CC`, the result was inactive.

Test system in the next assay: not listed separately
Kind of assay: ATG_SREBP_CIS: Attagene CIS-FACTORIAL HepG2 Assay for human Sterol Regulatory Element Binding (SREBP) (AID 2282962). Conditions: HepG2 Attagene cis-factorial SREBP reporter, mRNA; actives raise or lower the signal. Summed up:
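HepG2 cells transiently transfected with multiplexed cis-promoter reporter units sensing endogenous transcription factors; reporter mRNA measured 24 h after dosing by RT-PCR, 6-FAM labeling, HpaI digestion and capillary electrophoresis. Bidirectional fit versus DMSO.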
On to `CC1(C)O[C@@H]2C[C@H]3[C@@H]4CCC5=CC(=O)C=C[C@]5(C)[C@@]4(F)[C@@H](O)C[C@]3(C)[C@]2(C(=O)CO)O1`, for which the molecule was called inactive.

In the case of `CCOc1ccc(N=Nc2ccc(C=Cc3ccc(N=Nc4ccc(OCC)cc4)cc3S(=O)(=O)O)c(S(=O)(=O)O)c2)cc1`, the molecule was classed as inactive.

Consider `CC(=O)CC(=O)Nc1ccccc1`, for which the outcome was inactive.

For `CCNCCO`, the outcome was inactive.

As to `O=CCc1ccccc1`, the call was inactive.

In the case of `C=C(C)[C@H]1CC=C(C)C(=O)C1`, the call was inactive.

As for `CC(C)OCCO`, the outcome was inactive.

`CC(C)CCCCCCc1ccc(OCCOCCO)cc1`: the molecule was classed as inactive.

Turning to `CCc1cc(C(C)(C)C)c(O)c(C(C)(C)C)c1`, the AC50 was 59.9 µM (active).

Turning to `Clc1ccc(C(c2ccccc2Cl)C(Cl)Cl)cc1` (stereo not drawn), the call was inactive.

On to `C=CC(C)(O)CCC=C(C)C` (stereo not drawn), for which the result was inactive.

For `Nc1c(Cl)cc(Cl)cc1[N+](=O)[O-]`, the outcome was inactive.

As for `C[C@H](CCC(=O)NCC(=O)O)[C@H]1CC[C@H]2[C@@H]3[C@H](O)C[C@@H]4C[C@H](O)CC[C@]4(C)[C@H]3C[C@H](O)[C@]12C`, the call was inactive.

As for `CCCOCCO`, the molecule was classed as inactive.

Take `CN(C)C(=S)SC(=S)N(C)C`: the call was inactive.

Regarding `Cc1cc(CCC(=O)OCCOCCOCCOC(=O)CCc2cc(C)c(O)c(C(C)(C)C)c2)cc(C(C)(C)C)c1O`, the call was inactive.

In the case of `CCCCCCCCCCCC(=O)OC[C@@H](O)[C@H]1OC[C@H](O)[C@H]1O`, the outcome was inactive.

As to `COC(=O)c1ccc(OC)cc1`, the outcome was inactive.

For the molecule `COC(C)(C)CCO`, the call was inactive.

With `CC(=O)O[C@@H]1CC2CCC1(C)C2(C)C` (stereo partly drawn), the call was inactive.

Turning to `C[C@H]1O[C@@H](O[C@H]2[C@@H](O)C[C@H](O[C@H]3[C@@H](O)C[C@H](O[C@H]4CC[C@@]5(C)[C@H](CC[C@@H]6[C@@H]5C[C@@H](O)[C@]5(C)[C@@H](C7=CC(=O)OC7)CC[C@]65O)C4)O[C@@H]3C)O[C@@H]2C)C[C@H](O)[C@@H]1O`, the AC50 was 0.0822 µM (active).

Consider `COCCOCCOCCO`, for which the molecule was classed as inactive.

For `COC(C)(C)CCCC(C)CC=O` (stereo not drawn), the result was inactive.

As for `COc1ccc(COC(C)=O)cc1`, the molecule was classed as inactive.

For `Cc1ccc(S(N)(=O)=O)cc1`, the molecule was called inactive.

As to `O=C(O)c1cc(C(=O)O)cc([N+](=O)[O-])c1`, the result was inactive.

On to `CC(C)Nc1nc(N)nc(Cl)n1`, for which the molecule was classed as inactive.

Consider `C[C@@H]1CCN(C(=O)[C@H](CCCN=C(N)N)NS(=O)(=O)c2cccc3c2NC[C@H](C)C3)[C@@H](C(=O)O)C1`, for which the molecule was called inactive.

Consider `CCCCCCCC/C=C\CCCCCCCC(=O)OCC`, for which the call was inactive.

As to `CCOC(=O)COC(=O)c1cc(Oc2ccc(C(F)(F)F)cc2Cl)ccc1[N+](=O)[O-]`, the call was inactive.

In the case of `O=C(O)c1cccnc1C(=O)O`, the result was inactive.

Regarding `O=C(Nc1ccc2c(O)c(N=Nc3ccc(N=Nc4ccc(S(=O)(=O)O)cc4)cc3)c(S(=O)(=O)O)cc2c1)c1ccccc1`, the molecule was classed as inactive.

As for `Cc1ncc([N+](=O)[O-])n1CCO`, the molecule was called inactive.

For the molecule `CCOc1ccc(NC(=O)CC(C)=O)cc1`, the molecule was called inactive.

Take `CC/C=C\CCOC(=O)CC`: the call was inactive.
